The subject of test [1] is HaCat. The test can be described thus: Cytotoxic Profiling of Annotated Libraries Using Quantitative High-Throughput Screening (AID 1296008). Further: nearly all actives have a fitted effect of over 60% in size. The conditions noted are these: Five cell lines viability, CellTiter-Glo ATP luminescence, 48-72 h; max response: stronger effect = lower value. Summed up: (§1)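 Cells exposed to compounds for 48 or 72 hr at 37 degrees Celsius. Viability read as ATP-coupled luminescence with CellTiter-Glo after 10 min at room temperature.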

For another test, the system named is KB-3-1. The description is as above. The note with it: Five cell lines viability, CellTiter-Glo ATP luminescence, 48-72 h; max response: stronger effect = lower value. Summed up: as §1
Test [2] has as its system NIH3T3. The description is as above. The note with it: Five cell lines viability, CellTiter-Glo ATP luminescence, 48-72 h; max response: stronger effect = lower value. Summed up: as §1
Test [3] relates to HACAT. In words: qHTS assay to identify novel small-molecules to repurpose for Merkel cell carcinoma treatment (AID 1296009). Further: nearly all actives have a fitted effect of over 60% in size. The note with it: MCC and control cell lines, CellTiter-Glo viability, 72 h; series mostly up to 44.8 µM. Summed up:
(§2)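 Cells were treated for 72 hr at 37 degree celsius with compounds in 8- or 11-point dose response. Viability was read by CellTiter-Glo luminescence, normalized to no-cell (cytotoxicity) and DMSO controls.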

The test system of the next test is MKL-1. Described as above. The note with it: MCC and control cell lines, CellTiter-Glo viability, 72 h; series mostly up to 46 µM. Summed up: as §2
In a further test the test system is MKL-2. The description is as above. The note with it: MCC and control cell lines, CellTiter-Glo viability, 72 h; series mostly up to 46 µM. Summed up:
as §2

The subject of the next test is WaGa. The description is as above. The conditions noted are these: MCC and control cell lines, CellTiter-Glo viability, 72 h; series mostly up to 46 µM. Summed up: as §2
The next test relates to HeLa. The test can be described thus: Primary qHTS to identify gynecologic anti-cancer compounds using libraries of approved drugs and bioactive compounds (AID 1345084). Further: nearly all actives have a fitted effect of over 55% in size. The conditions noted are these: Gynecologic cancer cell panel viability, ATPlite luminescence, 48 h; series mostly up to 57.5 µM. Summed up:
(§3)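 Cell viability after 48 h drug treatment, ATPlite luminescence readout; five doses.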

A further test relates to Hek293T. The test is described as above. The conditions noted are these: Gynecologic cancer cell panel viability, ATPlite luminescence, 48 h, control line for the selectivity index; series mostly up to 57.5 µM. In a few lines:
as §3

A further test concerns JEG-3. The description is as above. The note with it: Gynecologic cancer cell panel viability, ATPlite luminescence, 48 h; series mostly up to 57.5 µM. Summed up:
as §3

A further test concerns OV90. The description is as above. The conditions noted are these: Gynecologic cancer cell panel viability, ATPlite luminescence, 48 h; series mostly up to 57.5 µM. In a few lines: as §3
Another test concerns MCC-13. In words: qHTS assay to identify novel small-molecules to repurpose for Merkel cell carcinoma treatment (AID 1296009). Further: nearly all actives have a fitted effect of over 60% in size. The note with it: MCC and control cell lines, CellTiter-Glo viability, 72 h; series mostly up to 46 µM. In a few lines:
as §2

Another test relates to MCC-26. The description is as above. The conditions noted are these: MCC and control cell lines, CellTiter-Glo viability, 72 h; series mostly up to 46 µM. Summed up:
as §2

The test system of a further test is C33A. The test can be described thus: Primary qHTS to identify gynecologic anti-cancer compounds using libraries of approved drugs and bioactive compounds (AID 1345084). Further: nearly all actives have a fitted effect of over 55% in size. The note with it: Gynecologic cancer cell panel viability, ATPlite luminescence, 48 h; series mostly up to 57.5 µM. In a few lines: as §3
The subject of a further test is Es-2. The test is described as above. The conditions noted are these: Gynecologic cancer cell panel viability, ATPlite luminescence, 48 h; series mostly up to 57.5 µM. In a few lines: as §3
The subject of test [4] is NIH3T3. The test can be described thus: qHTS assay to identify novel small-molecules to repurpose for Merkel cell carcinoma treatment (AID 1296009). Further: nearly all actives have a fitted effect of over 60% in size. The conditions noted are these: MCC and control cell lines, CellTiter-Glo viability, 72 h; at 44.8 µM (top of the series) unless noted. In a few lines: as §2
The test system of another test is UISO. Described as above. The conditions noted are these: MCC and control cell lines, CellTiter-Glo viability, 72 h; series mostly up to 46 µM. Summed up: as §2
Another test has as its system CAOV3. The test can be described thus: Primary qHTS to identify gynecologic anti-cancer compounds using libraries of approved drugs and bioactive compounds (AID 1345084). Further: nearly all actives have a fitted effect of over 55% in size. The note with it: Gynecologic cancer cell panel viability, ATPlite luminescence, 48 h; series mostly up to 57.5 µM. In a few lines:
as §3

For a further test, the system named is CASKI. Described as above. The conditions noted are these: Gynecologic cancer cell panel viability, ATPlite luminescence, 48 h; series mostly up to 57.5 µM. In a few lines:
as §3

Where “and” joins values, the source holds several entries; their conditions need not be identical. Equal entries are not always repeated. Inconclusive results are not listed. Where a structure was tested more than once in an assay, its records may differ in their call. Values without a mark were called inactive. Calls of active or inactive are those of the source. The call rests on the fitted dose curve; in most records, active means well fitted curve in the direction sought with a large enough effect; inconclusive means small, poorly fitted or top-dose-only effect, or another doubt; inactive means no such curve, though single readings can be large; an effect the other way counts as inactive or inconclusive.
On the % scale 0 is the no-effect control and ±100 the full control effect; potency means the concentration at half of the fitted maximal effect.

For `Cn1c(=O)n(-c2ccc(C(C)(C)C#N)cc2)c2c3cc(-c4cnc5ccccc5c4)ccc3ncc21`, in the test with HaCat [1], the compound was classed as inactive. For the same compound, the Potency in the test on KB-3-1 was 731 nM (active) and 16.6 nM (active); with NIH3T3 [2] it was 580 nM (active) and 46.9 nM (active); in the test with Hek293T it was 794 nM (active); in the test on OV90 it was 1410 nM (active). The Potency entry in the test on HACAT [3], in the test with MKL-1, with MKL-2, in the test with WaGa, with HeLa and with JEG-3 was “inactive” in each case.
In the case of `Cc1c(NC(=O)OC[C@@H]2COCCN2)cn2ncnc(Nc3ccc4c(cnn4Cc4cccc(F)c4)c3)c12`, the Potency in the test on HaCat [1] was 4.69 µM (active) and 2.91 µM (active); in the test with NIH3T3 [2] it was 20.9 µM (active). For the same compound, the max response in the test with KB-3-1 is -29.5%; in the test with NIH3T3 [2] it was 3.43%. Besides, the Potency result in the test on MCC-13, in the test with MCC-26, with MKL-1, in the test on WaGa, in the test with C33A and in the test with Es-2 was “inactive” each time. Moreover, the Potency entry in the test with HeLa, in the test with Hek293T and in the test with JEG-3 was “inactive” throughout.
Turning to `Cc1nc2cnc3ccc(C#Cc4cccnc4)cc3c2n1-c1ccc(C(C)(C)C#N)cc1`, the figures for the Potency in the test with HaCat [1], in the test with KB-3-1 and with NIH3T3 [2] were 1.18 µM (active), 93.5 nM (active) and 0.148 µM (active), respectively.
For the compound `C[C@@H]1COC(Nc2ccc3ncnc(Nc4ccc(OCc5nccs5)c(Cl)c4)c3c2)=N1`, the Potency with HaCat [1] was 1.66 µM (active) and 1.3 µM (active). The max response was -27.7% in the test on KB-3-1 and -19.2% in the test with NIH3T3 [2]. In addition, the compound was called inactive in the test on NIH3T3 [2] and with NIH3T3 [4]. For the same compound, the Potency entry with MCC-13, in the test with MCC-26, in the test with HeLa and in the test with JEG-3 was “inactive” each time.
On to `CC[C@@]1(O)C(=O)OCc2c1cc1n(c2=O)Cc2cc3cc(O)ccc3nc2-1`, for which the Potency was 116 nM (active) and 743 nM (active) with HaCat [1]; 517 nM (active) and 1.05 µM (active) in the test with KB-3-1; 1.46 µM (active) and 662 nM (active) in the test on NIH3T3 [2]; 118 nM (active) with MCC-13; 132 nM (active) in the test on MCC-26; 37.2 nM (active) with MKL-1. For the same compound, the Potency is 264 nM (active) with MKL-2; 74.3 nM (active) in the test with UISO; 18.7 nM (active) in the test on WaGa; 794 nM (active) with C33A; 355 nM (active) with CAOV3; 398 nM (active) in the test on CASKI. Also, the figures for the Potency in the test on Es-2 and with Hek293T were 355 nM (active) and 1260 nM (active), respectively.
`CN1c2cc(O)c(N=NC(N)=O)cc2CC1S(=O)(=O)O` (configuration not stated): in the test with HaCat [1], the max response is -1.08%. Besides, the result in the test with KB-3-1, with NIH3T3 [2] and in the test with NIH3T3 [4] was inactive. Moreover, the Potency entry in the test with MCC-13, with MCC-26, with MKL-1, in the test with MKL-2, in the test with UISO and in the test with WaGa was “inactive” each time.
Consider `COc1ccc(-c2cc3c(C)nc(N)nc3n(C3CCC(OCCO)CC3)c2=O)cn1` (configuration not stated), for which the Potency in the test on HaCat [1] was 52.6 nM (active) and 2.31 µM (active); in the test with KB-3-1 it was 105 nM (active) and 517 nM (active); in the test on NIH3T3 [2], 1.3 µM (active); in the test with MCC-13, 1870 nM (active); with MCC-26, 1320 nM (active); with MKL-1, 4180 nM (active). Further, the Potency with MKL-2 was 166 nM (active); in the test with UISO, 166 nM (active); in the test with WaGa it was 2090 nM (active); in the test on CAOV3 it was 1000 nM (active); in the test with CASKI, 1410 nM (active); with Es-2, 2510 nM (active). The Potency with HeLa was 7940 nM (active); in the test on Hek293T it was 1410 nM (active); with OV90 it was 2000 nM (active).
For `Cc1ccc(C(=O)Nc2cccc(C(F)(F)F)c2)cc1-c1ccc2nc(NCCN3CCOCC3)ncc2c1`, the Potency is 6.51 µM (active) in the test with HaCat [1]; 16600 nM (active) in the test on KB-3-1; 10.5 µM (active) and 18.4 µM (active) with NIH3T3 [2]; 11800 nM (active) in the test with MCC-13; 18700 nM (active) in the test with MCC-26; 22400 nM (active) with CAOV3. The Potency was 14100 nM (active) in the test on CASKI, 11200 nM (active) in the test on Es-2, 11200 nM (active) with HeLa and 6310 nM (active) in the test with OV90. The Potency entry in the test with MKL-2, in the test with WaGa and with Hek293T was “inactive” throughout.
On to `CCOC(=O)C1=C(C)NC2=C(C(=O)CC(C)(C)C2)C1c1ccc(-c2ccccc2)cc1` (configuration not stated), for which the Potency is 7.31 µM (active) with HaCat [1]; 20.9 µM (active) and 5.8 µM (active) with NIH3T3 [2]; 2350 nM (active) in the test on MKL-2; 28200 nM (active) in the test with Hek293T. Further, the call in the test on KB-3-1 was inactive. The Potency result in the test with MCC-13, in the test on MCC-26, in the test on UISO, with JEG-3 and with OV90 was “inactive” throughout.
Take `CNC(=O)c1cc(Oc2ccc(NC(=O)Nc3cc(C(C)(C)C)nn3-c3ccc4ncccc4c3)c(F)c2)ccn1`: the Potency in the test with HaCat [1] was 7.31 µM (active); with KB-3-1, 9.35 µM (active) and 5.17 µM (active); in the test on NIH3T3 [2], 2.96 µM (active). Further, the Potency result with MCC-13, in the test with MKL-1, in the test on MKL-2 and in the test with WaGa was “inactive” throughout.
For the compound `COc1cc2c(Oc3ccc(NC(=O)C4(C(=O)Nc5ccc(F)cc5)CC4)cc3F)ccnc2cc1OCCCN1CCOCC1`, the Potency was 4.18 µM (active) and 6.51 µM (active) in the test with HaCat [1]; 1.32 µM (active) and 2.91 µM (active) in the test with KB-3-1; 526 nM (active) and 731 nM (active) with NIH3T3 [2]; 14800 nM (active) in the test with MCC-13; 4690 nM (active) with MCC-26; 4690 nM (active) with MKL-1. Also, the Potency was 6620 nM (active) in the test on UISO; 10000 nM (active) in the test with CAOV3; 25100 nM (active) in the test with Es-2; 6310 nM (active) in the test on HeLa; 7940 nM (active) in the test on Hek293T; 12600 nM (active) with OV90. Moreover, the Potency entry in the test on JEG-3 was “inactive”.
In the case of `CN1CCN(Cc2ccc(NC(=O)Nc3ccc(Oc4cc(NC(=O)C5CC5)ncn4)cc3)cc2C(F)(F)F)CC1`, the Potency with HaCat [1] was 743 nM (active) and 920 nM (active); with KB-3-1, 132 nM (active) and 206 nM (active); in the test on NIH3T3 [2], 0.59 µM (active); in the test on MCC-13 it was 2350 nM (active); with MCC-26, 1180 nM (active); with MKL-1, 372 nM (active). For the same compound, the Potency is 264 nM (active) in the test on MKL-2; 332 nM (active) with UISO; 1780 nM (active) in the test on CASKI; 1580 nM (active) with Es-2; 891 nM (active) in the test with HeLa; 1410 nM (active) in the test on Hek293T. In addition, the Potency in the test with JEG-3 is 2820 nM (active); in the test with OV90 it was 631 nM (active).

These data come from PubChem BioAssay (NCATS).
